Assay [1] has as its system Zika virus NS2B-NS3 protease. As to the kind of experiment: Primary screen GU AMC qHTS for Zika virus inhibitors (AID 1347154).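 Also: 0% = no-inhibitor control and -100% = no-enzyme control; nearly all actives have a fitted effect of over 70% in size.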 An outline of the steps: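 Unlinked Zika NS2B hydrophilic domain–NS3 protease complex at 25 nM in 10 mM Tris-HCl pH 8.0, 0.01% Tween 20, with an AMC peptide substrate. Fluorescence change (340/450 nm) over 15 min at room temperature, normalized to controls, fitted to 4-parameter Hill.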
On the technique in general: Quantitative high-throughput screening tests each substance at several concentrations.

Assay [2] can be described thus: Validation of Assay for Modulators of Lamin A Splicing (AID 1459; active = well fitted curve in the direction sought with a large enough effect in the signal ratio; the % refers to the signal ratio;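 also: cells exposed to compound for two days before reading; 0% is about no effect; ratio rise marks activators and ratio drop marks inhibitors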). An outline of the steps:
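Dual-reporter HeLa S3 line (lamin A-EGFP minigene, DsRed2) treated with compounds 48 hrs, 0.5% DMSO final. Endpoint: EGFP/DsRed2 total intensity ratio from laser-scanning microplate cytometry.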

Assay [3] can be described thus: qHTS Assay for Lipid Storage Modulators (AID 1519; calls by dose curve). The note with it: Drosophila S3 cells, BODIPY lipid droplet/cell ratio, laser cytometry, cells loaded with oleic acid. Summed up: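 Cells seeded at 5,000 per well were treated with compounds over a concentration series and loaded with oleic acid (400 uM, as added). Lipid droplet fluorescence (488 nm excitation, 500-530 nm channel) was read by laser-scanning cytometry and normalized to 20 uM Triacsin C.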

Assay [4] deals with DNA repair nuclease/redox regulator APEX1 (Homo sapiens) (UniProt P27695). As to the kind of experiment: qHTS Validation Assay for Inhibitors of the Human Apurinic/apyrimidinic Endonuclease 1 (APE1) (AID 1705;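 also: TAMRA fluorescence gain over two minutes as APE1 cuts a quenched THF abasic duplex; % is scaled to controls: 0 for no effect and ±100 for the full control effect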). An outline of the steps:
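Substrate: 50 nM final fluorophore/quencher THF-abasic duplex. Enzyme preincubated with compounds 15 min, RT. Progress derived from fluorescence difference, third minus first kinetic read.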

Assay [5] is described as follows: Counterscreen for APE1 Inhibitors: Fluorescent Dye Displacement Validation Assay (AID 1707).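 Also: plate controls were ThO with dsDNA and no compound for no effect and ThO without dsDNA for full effect.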 Summed up:
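Thiazole Orange (250 nM) bound to 50 nM TAMRA-labelled dsDNA with tetrahydrofuran abasic site; displacement by DNA-binding compounds lowers fluorescence. Buffer 50 mM Tris-HCl pH 7.5, 50 mM NaCl, 2 mM MgCl2, 0.01% Tween-20; endpoint read at 480/540 nm.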

Assay [6] deals with Endonuclease 4 (Escherichia coli (strain K12)) (UniProt P0A6C1). Description: Counterscreen for APE1 Inhibitors: qHTS Validation Assay for Inhibitors of Endonuclease IV (AID 1708). Also: % is scaled to controls: 0 for no effect and ±100 for the full control effect. An outline of the steps: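 E. coli EndoIV at 2 nM final, preincubated 15 min at room temperature with compound, then 50 nM TAMRA/BHQ-2 THF abasic-site duplex added. Buffer: 50 mM Tris-HCl pH 7.5, 50 mM NaCl, 2 mM MgCl2, 1 mM DTT, 0.01% Tween-20. Kinetic fluorescence increase, third minus first read.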
In general terms: Counterscreens check selectivity or assay interference.

The nature of assay [7]: qHTS for differential inhibitors of proliferation of Plasmodium falciparum line 7G8 (AID 1815).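 Also: potency is read from the fitted curve at half-maximal effect; parasite growth measured after three days of incubation.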
A short description of assay [8]: qHTS for differential inhibitors of proliferation of Plasmodium falciparum line GB4 (AID 1816).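 Also: potency is read from the fitted curve at half-maximal effect; parasite growth measured after 72 h incubation.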 The conditions noted are these: Potency: Plasmodium falciparum GB4 proliferation inhibition.
The nature of assay [9]: qHTS for differential inhibitors of proliferation of Plasmodium falciparum line 3D7 (AID 1876). Also: potency is read from the fitted curve at half-maximal effect.
Assay [10] in a line: qHTS for differential inhibitors of proliferation of Plasmodium falciparum line W2 (AID 1883).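 Also: potency is read from the fitted curve at half-maximal effect; parasites grown with compound for 72 h before lysis and staining.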 The conditions noted are these: Potency: Plasmodium falciparum W2 proliferation inhibition.
A short description of assay [11]: qHTS for differential inhibitors of proliferation of Plasmodium falciparum line HB3 (AID 1886).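 Also: potency is read from the fitted curve at half-maximal effect; parasites grown with compound for 72 h before SYBR Green readout.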 The conditions noted are these: Potency: Plasmodium falciparum HB3 proliferation inhibition.
The target of assay [12] is ATP-dependent DNA helicase Q1 (Homo sapiens) (UniProt P46063). As to the kind of experiment: qHTS Validation Assay for Inhibitors of RecQ-Like Dna Helicase 1 (RECQ1) (AID 2353).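 Also: plate controls were DMSO vehicle for no effect and enzyme-free control for full effect.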 Summed up:
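50 nM RECQ1T1 preincubated 15 min with compound in Tris pH 8.0 buffer with MgCl2, DTT, Tween-20 and 2.5 ug/ml poly(dI-dC); started with 200 nM TAMRA/BHQ-2 forked duplex and 2 mM ATP. Unwinding read as fluorescence (525/598 nm), two reads 2 h apart.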

Assay [13] in a line: Validation screen for inhibitors of Lassa infection (AID 463096; calls by dose curve; also: % is scaled to controls: 0 for no effect and ±100 for the full control effect).
Assay [14] in a line: Validation screen for small molecules that induce DNA re-replication in MCF 10A normal breast cells (AID 463097). Also: 0% is about no effect; nearly all actives have a fitted effect of over 60% in size. An outline of the steps: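 Following 48 hr compound incubation (37 C, 5% CO2), MCF 10A cells receive Hoechst for 40 min at 37 C. Nuclei are then scanned (excitation 405 nm, emission 500-530 nm) for total fluorescence intensity.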
For assay [15], the target named is M-phase phosphoprotein 8 (Homo sapiens) (UniProt Q99549). Description: qHTS Validation Assay for Inhibitors for MPP8 Chromodomain Interactions with Methylated Histone Tails (AID 488949).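 Also: 50 nM MPP8 with 50 nM peptide preformed then compounds added for 30 min; AlphaScreen signal from MPP8 chromodomain bound to biotinylated H3K9me3 peptide; top concentration of the series differs between compounds; % is scaled to controls: 0 for no effect and ±100 for the full control effect; nearly all actives have a fitted effect of over 55% in size.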 Summed up:
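Chemiluminescent proximity assay: histidine-tag capture via nickel acceptor beads, biotin peptide via streptavidin donor beads. Protein and peptide each at 50 nM, pH 7.4, with 30 min incubations at room temperature for complex formation, compound exposure and bead binding.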

Assay [16] has as its target Thyrotropin receptor (Homo sapiens) (UniProt P16473). Description: qHTS Assay for Antagonists of the Thyroid Stimulating Hormone Receptor (AID 488980). Also: 0% is about no effect. An outline of the steps: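 Inhibition of TSH-stimulated cAMP accumulation was quantified by homogeneous time-resolved FRET in TSHR-transfected HEK293 cells. Agonist: TSH, 4 nM final (EC80).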
The target in assay [17] is Thyrotropin-releasing hormone receptor (Homo sapiens) (UniProt P34981). Description: qHTS for Small Molecule Agonists and Allosteric Enhancers of Human TRH Receptor: Validation Screen for Agonists (AID 493127;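 active = calcium activation more than 3 SD above the typical response in the agonist read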;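 also: intracellular calcium rise by fluo-8 fluorescence before TRH EC20 addition; 0% is about no effect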). The note with it: TRH receptor agonist cell assay; at 2 µM; stronger effect = higher value. An outline of the steps: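 Cells 2000/well, 10% FCS, 18 h 33.5C/5% CO2 → fluo-8 Ca dye, RT 30 min–1.5 h → FDSS baseline 10 × 1 s → compound added → 230 cycles (1 s/cycle) agonist mode. TRH controls.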
Sequence of Thyrotropin-releasing hormone receptor (Homo sapiens) (P34981 whole entry, looked up): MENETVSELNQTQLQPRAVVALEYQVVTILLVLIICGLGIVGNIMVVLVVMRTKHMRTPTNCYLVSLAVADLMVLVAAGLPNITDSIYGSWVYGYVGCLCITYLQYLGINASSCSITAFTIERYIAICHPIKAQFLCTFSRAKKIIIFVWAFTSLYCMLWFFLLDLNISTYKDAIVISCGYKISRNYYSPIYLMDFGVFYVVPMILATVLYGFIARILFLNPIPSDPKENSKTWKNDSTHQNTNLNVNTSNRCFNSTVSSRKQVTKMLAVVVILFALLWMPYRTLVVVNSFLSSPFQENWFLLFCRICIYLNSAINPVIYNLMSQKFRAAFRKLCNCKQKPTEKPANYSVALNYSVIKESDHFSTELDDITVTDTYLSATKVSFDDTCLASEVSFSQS

For assay [18], the target named is Galactokinase (Homo sapiens) (UniProt P51570). As to the kind of experiment: qHTS Validation Assay for Inhibitors of Human Galactokinase (GALK) (AID 493189). Also: 0% is about no effect. Summed up:
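Enzyme activity is inferred from ATP consumption: human GALK phosphorylates galactose (100 uM) using 35 uM ATP for 1 h at room temperature, and luciferase-based Kinase-Glo Plus reports unconsumed ATP.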

Assay [19] is described as follows: Validation screen for small molecules that induce DNA re-replication in SW480 colon adenocarcinoma cells (AID 504364). Also: 0% is about no effect. An outline of the steps:
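250 cells/well; compound pinned in; 48 hr, 37 C, 5% CO2; Hoechst added, 40 min; nuclear fluorescence imaged, 405 ex / 500-530 em; re-replication scored as increase in high-intensity nuclei.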

Assay [20] concerns the target Voltage-gated inwardly rectifying potassium channel KCNH2 (Homo sapiens) (UniProt Q12809). Description: qHTS Assay for Small Molecule Inhibitors of the Human hERG Channel Activity (AID 588834).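 Also: top concentration of the series differs between compounds; % is scaled to controls: 0 for no effect and ±100 for the full control effect; lower thallium flux fluorescence means stronger hERG block; nearly all actives have a fitted effect of over 50% in size.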 Summed up: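 Blockade is seen as reduced FluxOR thallium-flux fluorescence in U2OS cells expressing hERG from a BacMam construct, in Opti-MEM with 2% FCS. Concentration-response data fitted to the Hill equation for AC50.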

A short description of assay [21]: Primary qHTS for small molecule stabilizers of the endoplasmic reticulum resident proteome: Secreted ER Calcium Modulated Protein (SERCaMP) assay (AID 1508630). Also: % is scaled to controls: 0 for no effect and ±100 for the full control effect. An outline of the steps: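 GLuc-SERCaMP-expressing SH-SY5Y cells, pretreated 16 h with compound, are challenged with thapsigargin to empty ER calcium stores; after 4 h, coelenterazine is added directly to the medium and luminescence is imaged.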

Results on three compounds are retold here after PubChem BioAssay (NCATS).

Records with an inconclusive call do not appear. The source made the active and inactive calls. Unless noted, calls follow the shape of the dose curve; as a rule, active = well fitted curve in the direction sought with a large enough effect; inconclusive = small, poorly fitted or top-dose-only effect, or another doubt; inactive = no such curve, though single readings can be large; an effect the other way counts as inactive or inconclusive. Where a SMILES comes first, the peptide text is derived from it.

Sequence of DNA repair nuclease/redox regulator APEX1 (Homo sapiens) (P27695 whole entry, looked up): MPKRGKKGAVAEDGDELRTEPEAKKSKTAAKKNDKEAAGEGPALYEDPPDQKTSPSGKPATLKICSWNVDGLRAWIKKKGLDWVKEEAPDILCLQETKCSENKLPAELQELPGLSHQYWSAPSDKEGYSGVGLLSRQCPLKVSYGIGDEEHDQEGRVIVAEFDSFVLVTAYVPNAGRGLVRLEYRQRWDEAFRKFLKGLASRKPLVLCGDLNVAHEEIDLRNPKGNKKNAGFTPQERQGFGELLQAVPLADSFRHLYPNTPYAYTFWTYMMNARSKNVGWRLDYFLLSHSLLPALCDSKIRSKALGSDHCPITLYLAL
Sequence of Thyrotropin receptor (Homo sapiens) (P16473 whole entry, looked up): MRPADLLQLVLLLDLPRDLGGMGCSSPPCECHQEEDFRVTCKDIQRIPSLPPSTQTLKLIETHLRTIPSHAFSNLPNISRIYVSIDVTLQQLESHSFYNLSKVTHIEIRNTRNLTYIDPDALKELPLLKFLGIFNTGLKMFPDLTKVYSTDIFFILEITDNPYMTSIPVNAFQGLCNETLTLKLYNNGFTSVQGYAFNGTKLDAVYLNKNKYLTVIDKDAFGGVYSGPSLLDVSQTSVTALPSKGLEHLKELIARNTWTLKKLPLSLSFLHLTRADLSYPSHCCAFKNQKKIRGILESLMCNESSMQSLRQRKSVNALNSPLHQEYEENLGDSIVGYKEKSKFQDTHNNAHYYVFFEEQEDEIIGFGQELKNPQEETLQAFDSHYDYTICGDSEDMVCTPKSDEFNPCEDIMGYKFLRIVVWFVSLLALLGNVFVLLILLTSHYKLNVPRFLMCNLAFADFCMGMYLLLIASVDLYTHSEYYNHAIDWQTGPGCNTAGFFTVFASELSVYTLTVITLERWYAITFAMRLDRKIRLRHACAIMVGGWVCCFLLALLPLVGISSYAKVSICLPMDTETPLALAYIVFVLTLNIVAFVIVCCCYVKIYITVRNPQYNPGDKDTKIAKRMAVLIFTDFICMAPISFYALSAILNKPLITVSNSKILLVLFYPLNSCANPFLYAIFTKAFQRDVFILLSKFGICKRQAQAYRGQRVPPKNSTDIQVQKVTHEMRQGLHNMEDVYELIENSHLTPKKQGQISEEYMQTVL
Sequence of ATP-dependent DNA helicase Q1 (Homo sapiens) (P46063 whole entry, looked up): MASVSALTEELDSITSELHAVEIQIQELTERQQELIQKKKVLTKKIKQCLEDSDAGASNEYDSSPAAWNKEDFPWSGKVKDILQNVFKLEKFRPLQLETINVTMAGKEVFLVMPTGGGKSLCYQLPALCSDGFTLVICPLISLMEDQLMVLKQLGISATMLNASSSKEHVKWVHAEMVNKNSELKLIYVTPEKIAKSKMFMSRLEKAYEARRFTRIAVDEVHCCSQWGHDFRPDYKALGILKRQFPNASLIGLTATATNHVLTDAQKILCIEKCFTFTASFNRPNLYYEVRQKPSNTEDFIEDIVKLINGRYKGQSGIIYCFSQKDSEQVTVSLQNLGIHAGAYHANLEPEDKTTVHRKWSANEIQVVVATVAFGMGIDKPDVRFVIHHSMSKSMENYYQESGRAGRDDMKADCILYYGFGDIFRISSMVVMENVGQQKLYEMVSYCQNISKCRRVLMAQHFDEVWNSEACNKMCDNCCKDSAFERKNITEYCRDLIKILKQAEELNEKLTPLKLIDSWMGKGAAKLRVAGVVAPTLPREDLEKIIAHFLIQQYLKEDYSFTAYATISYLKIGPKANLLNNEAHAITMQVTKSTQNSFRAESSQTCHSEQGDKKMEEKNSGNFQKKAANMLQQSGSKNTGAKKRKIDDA
Sequence of Voltage-gated inwardly rectifying potassium channel KCNH2 (Homo sapiens) (Q12809 whole entry, looked up): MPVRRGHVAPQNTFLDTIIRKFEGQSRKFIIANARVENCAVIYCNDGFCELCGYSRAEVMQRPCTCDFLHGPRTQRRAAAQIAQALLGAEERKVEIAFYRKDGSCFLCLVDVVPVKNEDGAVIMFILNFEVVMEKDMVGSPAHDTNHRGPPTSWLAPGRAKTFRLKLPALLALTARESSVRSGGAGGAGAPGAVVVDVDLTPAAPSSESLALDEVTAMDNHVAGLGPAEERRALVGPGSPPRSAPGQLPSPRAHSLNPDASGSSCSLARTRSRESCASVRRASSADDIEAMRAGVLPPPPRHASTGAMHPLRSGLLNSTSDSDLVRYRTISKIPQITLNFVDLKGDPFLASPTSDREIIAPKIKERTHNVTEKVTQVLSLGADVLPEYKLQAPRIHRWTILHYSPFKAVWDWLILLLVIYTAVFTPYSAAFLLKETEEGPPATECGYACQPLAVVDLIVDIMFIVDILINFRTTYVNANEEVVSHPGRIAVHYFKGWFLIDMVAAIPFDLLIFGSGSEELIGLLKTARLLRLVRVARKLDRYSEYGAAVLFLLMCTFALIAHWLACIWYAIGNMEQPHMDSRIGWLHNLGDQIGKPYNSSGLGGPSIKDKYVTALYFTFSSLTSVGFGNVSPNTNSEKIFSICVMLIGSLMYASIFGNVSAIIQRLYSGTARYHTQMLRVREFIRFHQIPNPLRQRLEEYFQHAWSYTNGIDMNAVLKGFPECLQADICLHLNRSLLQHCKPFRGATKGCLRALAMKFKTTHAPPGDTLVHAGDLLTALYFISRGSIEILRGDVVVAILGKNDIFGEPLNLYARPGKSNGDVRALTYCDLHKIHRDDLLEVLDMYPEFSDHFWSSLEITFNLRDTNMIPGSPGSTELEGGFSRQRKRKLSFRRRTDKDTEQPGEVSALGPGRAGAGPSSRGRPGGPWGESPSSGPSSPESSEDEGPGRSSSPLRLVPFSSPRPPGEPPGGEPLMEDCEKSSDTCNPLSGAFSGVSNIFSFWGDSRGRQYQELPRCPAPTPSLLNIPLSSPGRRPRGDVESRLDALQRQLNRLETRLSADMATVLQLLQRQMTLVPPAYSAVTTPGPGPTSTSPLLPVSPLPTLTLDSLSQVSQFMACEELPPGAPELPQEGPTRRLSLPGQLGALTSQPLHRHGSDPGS
Sequence of Galactokinase (Homo sapiens) (P51570 whole entry, looked up): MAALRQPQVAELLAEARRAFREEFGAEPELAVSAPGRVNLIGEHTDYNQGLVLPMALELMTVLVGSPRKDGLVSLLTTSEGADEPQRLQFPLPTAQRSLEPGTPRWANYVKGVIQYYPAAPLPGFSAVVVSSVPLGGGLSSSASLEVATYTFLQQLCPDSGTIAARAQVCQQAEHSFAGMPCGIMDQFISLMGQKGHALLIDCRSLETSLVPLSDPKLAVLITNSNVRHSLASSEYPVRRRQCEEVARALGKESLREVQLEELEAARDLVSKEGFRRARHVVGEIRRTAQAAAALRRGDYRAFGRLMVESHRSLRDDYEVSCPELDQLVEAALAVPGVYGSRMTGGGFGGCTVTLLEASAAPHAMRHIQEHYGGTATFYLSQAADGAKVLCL
Sequence of M-phase phosphoprotein 8 (Homo sapiens) (Q99549 whole entry, looked up): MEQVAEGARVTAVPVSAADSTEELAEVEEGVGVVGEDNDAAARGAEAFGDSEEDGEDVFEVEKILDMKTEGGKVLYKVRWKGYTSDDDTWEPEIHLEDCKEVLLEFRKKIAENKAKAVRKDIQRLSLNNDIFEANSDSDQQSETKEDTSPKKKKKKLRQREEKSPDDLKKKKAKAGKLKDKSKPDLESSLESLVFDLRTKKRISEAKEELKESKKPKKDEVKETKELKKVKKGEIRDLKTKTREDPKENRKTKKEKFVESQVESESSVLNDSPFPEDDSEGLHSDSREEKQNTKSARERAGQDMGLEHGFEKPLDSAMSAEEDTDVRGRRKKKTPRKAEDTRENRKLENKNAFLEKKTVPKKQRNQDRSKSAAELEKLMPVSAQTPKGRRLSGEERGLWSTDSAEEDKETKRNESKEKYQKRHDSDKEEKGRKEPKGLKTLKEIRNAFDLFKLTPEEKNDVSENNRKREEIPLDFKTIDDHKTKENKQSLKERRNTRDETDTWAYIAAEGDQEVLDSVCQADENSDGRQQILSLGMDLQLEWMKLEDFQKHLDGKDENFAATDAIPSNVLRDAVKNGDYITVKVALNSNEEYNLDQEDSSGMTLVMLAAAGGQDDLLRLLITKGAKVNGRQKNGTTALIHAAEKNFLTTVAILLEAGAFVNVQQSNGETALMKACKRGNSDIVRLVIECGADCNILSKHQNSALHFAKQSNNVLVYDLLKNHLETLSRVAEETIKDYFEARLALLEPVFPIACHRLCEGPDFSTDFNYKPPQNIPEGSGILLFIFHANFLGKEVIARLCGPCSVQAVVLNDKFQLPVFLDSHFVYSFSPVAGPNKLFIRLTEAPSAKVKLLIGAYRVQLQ

In the case of `C[C@H](N)C(=O)N[C@@H](C)C(=O)N[C@@H](Cc1ccccc1)C(=O)CCl` (HELM PEPTIDE1{A.A.F.[ClC[*:1]]}$$$$V2.0), the Potency entry in [1] is “inactive”.

With `CC1(C)[C@@H](O)C[C@H]2[C@](C)(O)[C@@H]3CC[C@H]4[C@@H](O)[C@@]3(C[C@@H](O)[C@@]21O)C[C@@]4(C)O`, the Potency entry in assay [1] was “inactive”.

As to `CC(O)C(C)OC(=O)[C@@H]1C[C@@H]2c3cccc4c3c(cn4C(C)C)C[C@H]2N(C)C1` (stereo not given in full), the call in assay [2], in assay [6], in [16] and in assay [18] was inactive. Also, the activity change, negative = inhibition in [3] (at 57.5 µM (top of the series)) was 2.46% (inactive). In addition, the max response in assay [3] (measured here: cell count channel max response) was -4.58%; in assay [3] (measured here: lipid channel max response) it was -0.261%. Also, the Potency result in [4], in assay [5], in [12], in [13], in assay [14] and in assay [15] was “inactive” each time. For the same compound, the Potency entry in [19], in assay [20], in assay [1] and in assay [21] was “inactive” each time. Further, the Potency in assay [7] is 11.2 µM (active); in [8], 12.6 µM (active); in [9] it was 12.6 µM (active); in assay [10] it was 7.94 µM (active); in [11], 14.1 µM (active). Further, the activation in assay [17] is 4% (inactive).
